Rows were chosen to be rich in hits. Some 3.5% of all compounds tested hit in one or more screens of this group.
rCAG binder – binders of r(CAG) RNA repeats, primary screen, biochemical, fluorescence. r(CAG) RNA repeat, TO-PRO-1 dye displacement fluorescence. inhibition, % at 3 µM. 370,000 tested, 1.3% active. AID 651821, 2012;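 active means inhibition above the plate cutoff, the mean of all test compounds on that plate plus 3 SD, cut at about 35% in these data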;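 further: higher means more dye released from RNA so lower well fluorescence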
UHRF1 MBD2 ctr – UHRF1 methylated DNA binding inhibitors, primary screen, counter-screen for MBD2 inhibitor project, biochemical, TR-FRET, human UHRF1, single concentration; UHRF1 binding to methylated oligo; inhibition, % at 4.4 µM; 370,000 tested, 0.75% active; AID 687016, 2013; in the data active means inhibition above about 21%;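 further: UHRF1 SRA domain binding a hemimethylated CpG hairpin DNA probe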
Target sequence (Q96T88 whole entry, looked up, the tested form may be a part): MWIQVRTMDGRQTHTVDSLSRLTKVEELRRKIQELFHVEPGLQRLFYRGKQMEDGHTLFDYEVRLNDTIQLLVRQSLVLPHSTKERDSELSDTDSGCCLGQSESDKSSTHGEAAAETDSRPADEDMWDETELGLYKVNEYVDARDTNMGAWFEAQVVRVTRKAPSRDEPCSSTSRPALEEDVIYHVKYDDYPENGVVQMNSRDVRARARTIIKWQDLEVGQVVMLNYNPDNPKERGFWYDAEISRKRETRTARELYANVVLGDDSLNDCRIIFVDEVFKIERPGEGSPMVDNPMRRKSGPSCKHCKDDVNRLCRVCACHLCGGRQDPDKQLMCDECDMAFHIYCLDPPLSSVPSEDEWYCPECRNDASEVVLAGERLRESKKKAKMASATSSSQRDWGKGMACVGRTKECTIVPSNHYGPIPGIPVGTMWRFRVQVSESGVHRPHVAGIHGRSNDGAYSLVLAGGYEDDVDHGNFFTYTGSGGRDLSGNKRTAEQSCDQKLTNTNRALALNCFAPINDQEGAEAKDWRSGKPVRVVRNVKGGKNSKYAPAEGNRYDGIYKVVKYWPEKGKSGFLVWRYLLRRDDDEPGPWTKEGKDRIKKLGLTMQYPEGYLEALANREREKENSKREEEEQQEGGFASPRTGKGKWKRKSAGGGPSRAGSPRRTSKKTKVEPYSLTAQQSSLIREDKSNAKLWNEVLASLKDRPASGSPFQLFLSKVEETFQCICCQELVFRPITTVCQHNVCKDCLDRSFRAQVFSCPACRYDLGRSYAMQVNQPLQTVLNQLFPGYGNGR
LEDGF integ inh – blockers of LEDGF/p75-dependent integrase strand transfer – biochemical, TR-FRET, high throughput, primary screen; 370,000 tested, 0.64% active; TR-FRET IN-LEDGF/p75 DNA integration, Eu/Cy5; inhibition, % at 3.7 µM; AID 743269, 2014;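 active means inhibition above the screen-wide mean plus 3 SD, cut at about 13% in these data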;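 further: signal is the Cy5 over europium emission ratio at 671 and 618 nm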
MBD2 DNA inh – inhibitors of MBD2 binding to methylated DNA, primary screen, biochemical, TR-FRET, DNA-binding domain, human; MBD2 binding to methylated oligonucleotide; inhibition, % at 4.4 µM; 370,000 tested, 0.31% active; AID 686964, 2013; in the data active means inhibition above about 13%
DNMT1 block – human DNMT1 methyltransferase inhibitors, primary screen, biochemical, molecular beacon, fluorescence, HinP1I cleavage, uHTS | inhibition (reported as % activation of signal), % at 10 µM | 360,000 tested, 0.83% active | AID 588458, 2011; in the data active means inhibition above about 50%
PG9 binder – binders of HIV-1 gp120 antibody PG9, primary screen, biochemical, TR-FRET. AID 624416, 2012. HIV-1 gp120 / PG9 antibody interaction. TR-FRET gp120-PG9 antibody binding. inhibition, % at 6.7 µM. 360,000 tested, 0.43% active; in the data active means inhibition above about 8.5%
Hits are given with their value; – = inactive; · = no result given.

SMILES | rCAG binder | UHRF1 MBD2 ctr | LEDGF integ inh | MBD2 DNA inh | DNMT1 block | PG9 binder
Cc1ccc(/C=C/C(=O)NCCc2cccc(Cl)c2)o1 | – | – | – | – | – | –
COc1ccc(C2CC(=O)C(c3ccc(C)cc3)=CN2Cc2ccccc2)cc1 (stereo not given) | – | – | – | – | · | –
Cc1ccc(C(O)c2ncc(-c3ccc4ccccc4c3)[nH]2)cc1 (stereo not given) | – | – | – | – | – | –
CCCc1nc2ccc(Br)cn2c1Cc1cccc(Cl)c1 | – | 21.0 | – | – | – | –
C[C@@H](NC(=O)[C@@H]1CCCN1C(=O)[C@@H]1CCCN1C(=O)c1ccc(Cl)cc1)c1ccccc1 | – | – | – | – | · | –
CN(Cc1ccc(Cl)s1)C(=O)CCl | – | – | – | – | – | –
CN1C(=S)N(c2cccnc2)C(=O)/C1=C\c1ccc(N(C)C)cc1 | – | 43 | – | – | – | –
CCN(CCn1cccn1)C(=O)c1cc(COc2ccc(F)c(F)c2)on1 | – | – | – | – | – | –
CCOC(=O)C1Nc2ccccc2C2C(O)C(O)CC12 (stereo not given) | 43.2 | – | – | – | – | –
O=C(N/N=C/c1ccc(F)cc1)c1ccccc1 | – | 27 | – | – | – | –
COc1ccc2ccccc2c1C1CC(=O)N2CN(C3CCCCC3)CSC2=C1C#N (stereo not given) | 39.1 | – | – | – | – | –
O=[N+]([O-])c1ccc2c(c1)N([O-])C1(CCCCC1)[N+]2=O | 35 | – | – | – | · | –
CCCCn1c(N)c(N(CC(C)C)C(=O)c2cc3c(s2)CCCCC3)c(=O)[nH]c1=O | – | 57 | – | – | – | –
COC(=O)c1n[nH]nc1-c1ccccc1 | – | 22 | – | – | – | –
CCCCNc1ccc(C(F)(F)F)cc1S(=O)(=O)NCCc1ccc(F)cc1 | – | 22.5 | – | – | – | –
CCCCCCCCN1C(=O)[C@@H](CC(=O)NCc2ccc(C)o2)C[C@@]2(C(=O)OC)C1=C[C@H](COCc1ccccc1)O[C@@H]2C | – | – | – | – | · | ·
Cc1ccc(S(=O)(=O)Nc2ccc3cn[nH]c3c2)cc1C | – | – | – | – | – | –
COc1cc(NC(=O)c2ccc3c(SCC(=O)O)c4c(nc3c2)CCCC4)cc(OC)c1OC | – | – | – | – | – | –
Cc1cccc(N=Cc2cc3c(cc2[N+](=O)[O-])OCO3)c1 | – | – | 14 | – | – | –
CCCCC1=CC2=C(c3ccco3)C(=O)C(C)(OC(=O)c3ccc(OC)cc3)C(=O)C2=CN1CC1CC1 (stereo not given) | – | – | – | – | – | –
CCc1ccc(-c2cc3c(=O)n(CC(=O)NCCCN4CCN(C)CC4)ncn3n2)cc1 | – | – | – | – | – | –
COc1cc(NC(=O)C2CCCN(S(=O)(=O)c3cccs3)C2)cc(OC)c1 (stereo not given) | – | – | – | – | · | ·
O=C(Nc1nc2ccccc2s1)c1cc(-c2ccco2)nc2ccccc12 | – | – | – | – | – | –
CC(C)(C)OC(=O)N1CCC(c2cc(=O)n3[nH]cc(C(=O)Nc4ccc(F)c(Cl)c4)c3n2)CC1 | – | – | – | – | – | –
C[C@]12C=CC(=O)C=C1CC[C@@H]1C2=CC[C@]2(C)[C@@H](C(=O)CN3CCN(c4cc(N5CCCC5)nc(N5CCCC5)n4)CC3)CC[C@@H]12 | – | – | – | – | 60.6 | –
SMILES | rCAG binder | UHRF1 MBD2 ctr | LEDGF integ inh | MBD2 DNA inh | DNMT1 block | PG9 binder
COC(=O)[C@@H](Cc1c[nH]c2ccccc12)NC(=O)c1ccc2c(c1)OCO2 | – | – | – | – | – | –
Cc1ccccc1NC(=O)Cc1nc(COC(=O)c2ccc(Cl)c(S(N)(=O)=O)c2)cs1 | – | – | – | – | – | –
C=CCSc1nc(-c2ccccc2)c(C#N)c(=O)[nH]1 | – | – | – | – | – | –
CCN(C(=O)COC(=O)/C=C/c1cnc2ccccc2n1)c1ccccc1 | – | 25.7 | – | – | – | –
O=C(CSc1nnc(-c2ccco2)o1)c1ccccc1 | – | – | – | – | – | –
Cc1ccc([C@@H]2[C@@H]3C(=O)N(C)C(=O)[C@@H]3[C@]3(C)C(=O)N(CC4CC4)CC(=O)N23)o1 | – | – | – | – | – | –
CC(=O)Nc1cc(OC(C)=O)c2nonc2c1OC(C)=O | – | – | 39 | 19 | – | –
FC(F)(F)c1cc(Cl)c2nc(-c3ccccc3)c(Cc3cccc(Cl)c3)n2c1 | 41.5 | – | – | – | · | –
CCN(C(=O)COC(=O)c1ccccc1NCCO)c1cccc2ccccc12 | – | 91 | – | – | – | –
CC(C)N1CC2(CC(c3ccc(Cl)cc3Cl)=NO2)CN1C(=O)c1ccc(C(C)(C)C)cc1 (stereo not given) | – | – | – | – | – | –
COC(=O)C1CC(=O)N(c2ccc(OCc3ccccc3Cl)cc2)C1 (stereo not given) | – | 24 | – | – | – | –
CCOC(=O)/C=C(\C)Sc1cc(=O)oc2ccccc12 | – | – | – | – | – | –
CN1CCN(CC(=O)Nc2ccc(S(=O)(=O)N(C)C)cc2)CC1 | – | 22 | – | – | – | –
Cc1cccc(/C=C(\C(=O)O)c2ccc(S(=O)(=O)N3CCCC3)s2)c1 | – | – | – | – | 62 | –
Cn1c(SCC(=O)Nc2sccc2C#N)nnc1C1CC1 | – | 26.8 | – | – | – | –
CC(C)Cn1c(N)c(C(=O)CSc2nnc(-c3ccco3)n2C)c(=O)n(C)c1=O | – | 32.6 | – | – | – | –
CCC(CC)C(=O)Nc1c2c(nn1-c1ccc(OC)cc1)CS(=O)C2 (stereo not given) | – | 38.8 | – | – | – | –
CCOC(=O)C1=C(COC(=O)C2CC(=O)N(c3ccccc3CC)C2)NC(=O)NC1C (stereo not given) | – | – | – | – | – | –
Cc1ccc(NC(=O)[C@H](Cc2ccccc2)NC(=O)[C@@H]2Cc3ccccc3CN2)c(C)c1 | – | 26.6 | – | – | – | –
O=C(C[n+]1cc[nH]c1)c1ccc(Cl)cc1 | – | – | – | – | – | –
O=C(Nc1ccc(-n2nncc2-c2ccco2)cc1)c1cc2ccccc2oc1=O | · | · | · | · | 112 | ·
CC1Cc2ccccc2N1C(=O)c1ccc2snnc2c1 (stereo not given) | – | – | – | – | – | –
